The source made the active and inactive calls. How the source made its calls: active means hit-call score of the fitted dose curve at least 0.9, where 1 is the maximum; inactive means score below 0.9.
experiment: CCTE_Shafer_MEA_acute_per_network_burst_spike_number_std: CCTE's Neural Acute Assay for Standard Deviation of Number of Spikes in a Network Burst, Shafer Lab (AID 2284020);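 further: fitted for decrease in spike-number SD versus DMSO so actives lower it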
Procedure: CCTE_Shafer_MEA_acute assay is conducted using Axion Biosystems 48 well microelectrode array (MEA) plates and Maestro recording system. Each well of the MEA plate contains a grid of 16 microelectrodes embedded in the culture surface. Electrically active cells, such as neurons, can be cultured over the electrodes, and electrical activity in these cells can be recorded extracellularly. The spontaneous firing of neurons is captured from each electrode on a microsecond timescale providing both temporally and spatially precise data. […] The CCTE_Shafer_MEA_acute assay uses primary cultures of rat cortical neurons. As these cultures mature over time, neural networks develop functional activity and form cohesive networks in which electrical activity can be highly coordinated. Baseline 40-minute recordings are made on days post-plating 13 or 15, followed by a secondary 40-minute recording after chemical exposure.CCTE_Shafer_MEA_acute_per_network_burst_spike_number_std is a component of the CCTE_Shafer_MEA_acute assay. It measures the standard deviation of the number of spikes (action potential firings) in a network burst (temporally-clustered group of spikes across multiple electrodes) during a recording in a microelectrode array (MEA) using Axion Biosystems Maestro 768 channel amplifier with the AxIS adaptive spike detector. The recordings before and after chemical treatment are used to calculate a percent change in the standard deviation of the number of spikes in network bursts in each well.Data from the assay component CCTE_Shafer_MEA_acute_burst_spike_number_std was analyzed into 1 assay endpoint. This assay endpoint, CCTE_Shafer_MEA_acute_burst_spike_number_std, was analyzed in the negative analysis fitting direction relative to DMSO as the negative control and baseline of activity. Using a type of functional reporter, gain or loss-of-signal activity can be used to understand electrical activity.
Spontaneous activity in the cortical cultures was recorded using an Axion Biosystems Maestro 768 channel amplifier and Axion Integrated Studios (AxIS) v1.8 (or later) software. The amplifier recorded from all channels simultaneously (gain = 1200 x; sampling rate = 12.5 kHz/channel): raw signals were filtered with a Butterworth band-pass filter (300-5000 Hz), which filters out slower local field potentials leaving only fast potentials, i.e., "spikes", arising from extracellular currents associated with action potentials (Pine 2006; Wheeler and Nam 2011). On-line spike detection of filtered signals was conducted with the AxIS adaptive spike detector, using a threshold of 8x the root mean squared (rms) noise on each channel. Any electrodes with rms noise levels greater than 5 uV were grounded (e.g., no data were recorded). Once grounded, an electrode was grounded for the duration of the experiment. All recordings were conducted at 37 C. Wells were deemed usable if on the day of the exposure >/= 10 electrodes were active (defined as >/= 5 spikes/min). On DIV 13 or 15, a minimum of three wells from one cortical culture preparation were treated with each compound (0.03-40 uM). Prior to recording baseline activity, each mwMEA plate was placed in the Maestro at 37 C and allowed to sit for 20 min while firing rates stabilized. Baseline activity (40 min) was recorded before the addition of each compound. An additional 40 min of spontaneous activity was recorded in the presence of each compound. Changes in network parameters relative to baseline were assessed following compound treatment.

Structure (SMILES) | outcome | AC50
Clc1nc(Cl)nc(Nc2ccccc2Cl)n1 | inactive | 
CC(C)N1C(=O)N(c2ccccc2)CSC1=NC(C)(C)C |  | 17.6 µM (active)
Cn1c(-c2ccccc2)cc(-c2ccccc2)[n+]1C | inactive | 
OC(c1ccc(Cl)cc1)(c1ccc(Cl)cc1)C(Cl)(Cl)Cl |  | 20 µM (active)
Cc1nc(N(C)C)nc(OC(=O)N(C)C)c1C | inactive | 
O=C(Nc1ccccc1-c1ccc(Cl)cc1)c1cccnc1Cl | inactive | 
CCCC(=NOCC)C1=C(O)CC(CC(C)SCC)CC1=O (stereo unspecified) |  | 25.4 µM (active)
CC1(C)C(C=C(Cl)Cl)C1C(=O)OC(C#N)c1cccc(Oc2ccccc2)c1 (stereo unspecified) | inactive | 
C=C(C)CN(CC)c1c([N+](=O)[O-])cc(C(F)(F)F)cc1[N+](=O)[O-] | inactive | 
CCOP(=O)(OCC)Oc1nc(Cl)c(Cl)cc1Cl | inactive | 
CO/N=C(/C1=NOCCO1)c1ccccc1Oc1ncnc(Oc2ccccc2Cl)c1F | inactive | 
COC(=O)N(C(=O)N1CO[C@@]2(C(=O)OC)Cc3cc(Cl)ccc3C2=N1)c1ccc(OC(F)(F)F)cc1 | inactive | 
CCCN(CC)CC1COC2(CCC(C(C)(C)C)CC2)O1 (stereo unspecified) | inactive | 
CNC(=O)Oc1cccc2ccccc12 | inactive | 
COP(=S)(OC)SCn1nnc2ccccc2c1=O | inactive | 
Nc1c(Cl)c(F)nc(OCC(=O)O)c1Cl | inactive | 

Structure (SMILES) | outcome | AC50
CC(C)C1(C)N=C(c2ncccc2C(=O)O)NC1=O (stereo unspecified) | inactive | 
Cc1ccc(N=CN(C)C=Nc2ccc(C)cc2C)c(C)c1 |  | 4.1 µM (active)
CCCCC(O)(Cn1cncn1)c1ccc(Cl)cc1Cl (stereo unspecified) | inactive | 
CCOc1cc(C(C)(C)C)ccc1C1COC(c2c(F)cccc2F)=N1 (stereo unspecified) |  | 29 µM (active)
CC1(C)C(C(=O)OC(C#N)c2cccc(Oc3ccccc3)c2)C1(C)C (stereo unspecified) | inactive | 
COCC(=O)N(c1c(C)cccc1C)C(C)C(=O)OC (stereo unspecified) | inactive | 
Cc1c(COC(=O)[C@@H]2[C@H](/C=C(\Cl)C(F)(F)F)C2(C)C)cccc1-c1ccccc1 |  | 0.931 µM (active)
CC1(C)CCC(=Cc2ccc(Cl)cc2)C1(O)Cn1cncn1 (stereo unspecified) | inactive | 
N#CN=C1SCCN1Cc1ccc(Cl)nc1 | inactive | 
N#Cc1c[nH]cc1-c1cccc2c1OC(F)(F)O2 |  | 20 µM (active)
CN/C(=N\[N+](=O)[O-])NCc1cnc(Cl)s1 | inactive | 
CC(C)=CC1C(C(=O)OCc2coc(Cc3ccccc3)c2)C1(C)C (stereo unspecified) |  | 20 µM (active)
CCOc1nc(F)cc2nc(S(=O)(=O)Nc3c(Cl)cccc3Cl)nn12 | inactive | 
CCOC(=O)C(C)OC(=O)c1cc(Oc2ccc(C(F)(F)F)cc2Cl)ccc1[N+](=O)[O-] (stereo unspecified) | inactive | 
CC(C)N1C(=O)c2ccccc2NS1(=O)=O | inactive | 
